# Assay outcomes from PubChem.
# Shown are actives, neighbours in structure and some others; about 0.84% of the full set was active somewhere.
# PPARg SRC-2 ag – agonists of SRC-2 recruitment by human PPARgamma; P37231; PPARgamma LBD-SRC-2 recruitment, biochemical; activation, % at 8 µM; hit rate 0.34% among 200,000;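 further: 0% = vehicle and 100% = reference agonist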
# SRC2 TRFRET art – counter-screen for PPARgamma SRC-2 recruitment agonists: TR-FRET artefact; TR-FRET ratio at 8 µM; AID 1049; hit rate 0.4% among 200,000; hits give high values; in the data active means TR-FRET ratio above about 2000
# PPARg SRC1 recr – PPARgamma-driven SRC-1 recruitment agonism; PPARgamma-SRC-1 coactivator recruitment biochemical assay; activation, % at 8 µM; P37231; hit rate 0.41% among 200,000; in the data active means activation above about 19%;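 further: 0% = DMSO and 100% = reference agonist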
# SRC1 TRFRET art – TR-FRET artefact, counter-screen to PPARgamma/SRC-1 agonist assay | TR-FRET detection artefact counter-screen, emission ratio; hits give high values | hit rate 0.34% among 99,000 | TR-FRET ratio at 8 µM; in the data active means TR-FRET ratio above about 2300
# PPARg SRC-3 ag – promotes SRC-3 coactivator recruitment by human PPARgamma | P37231 | biochemical PPARgamma/SRC-3 coactivator recruitment assay | activation, % at 8 µM | hit rate 0.26% among 200,000 | AID 731; in the data active means activation above about 23%;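 further: 0% = DMSO and 100% = reference agonist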
# SRC3 TRFRET art – counter-screen for PPARgamma SRC-3 recruitment agonists: TR-FRET artefact; PPARgamma/SRC-3 format; hits give high values; TR-FRET ratio at 8 µM; hit rate 0.39% among 99,000; AID 1048; in the data active means TR-FRET ratio above about 2000
# PPARg SRC2 ag – human PPARgamma SRC-2 recruitment agonism, confirmation; shares compounds with PPARg SRC-3 ag; biochemical SRC-2 recruitment by PPARgamma; activation, % at 8 µM; hit rate 52% among 790; AID 1297;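 further: 0% = vehicle alone and 100% = reference agonist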
# PPARg SRC1 ag – confirmation of agonists of SRC-1 recruitment by human PPARgamma; shares compounds with PPARg SRC-3 ag; PPARgamma–SRC-1 coactivator recruitment biochemical assay; activation, % at 8 µM; hit rate 43% among 790; AID 1300; in the data active means activation above about 20%;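 further: 0% = vehicle wells and 100% = reference agonist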
# PPARg SRC3 conf – human PPARgamma SRC-3 recruitment agonism, confirmation; biochemical PPARgamma-SRC-3 coactivator recruitment, agonist mode; AID 1301; activation, % at 8 µM; shares compounds with PPARg SRC-3 ag; hit rate 29% among 790; in the data active means activation above about 24%;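 further: 0% = vehicle wells and 100% = reference agonist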
# Numbers without * were called inactive; x = no result shown. Unless noted, no stated cut-off is given here; in the data, active means activation above about 22%; inactive means the rest.
SMILES,PPARg SRC-2 ag,SRC2 TRFRET art,PPARg SRC1 recr,SRC1 TRFRET art,PPARg SRC-3 ag,SRC3 TRFRET art,PPARg SRC2 ag,PPARg SRC1 ag,PPARg SRC3 conf
COc1ccc(N2C(=O)CC(Nc3ccc(C(=O)O)cc3)C2=O)cc1OC (stereo unspecified),9,1699,5,2011,5,1527,x,x,x
C#CCn1c(=NC(=O)c2sc3ccccc3c2Cl)sc2cc(S(N)(=O)=O)ccc21,33*,2057*,13,2366*,16,2062*,33*,22*,15
CC1(C)Nc2ccc(O)cc2-c2c1ssc2=S,25*,1836,13,x,28*,x,6,3,5
CCOC(=O)c1ccc2c(c1)n(CC)c(C)[n+]2CC,10,1523,7,1873,6,1660,x,x,x
Cc1cc(C)n2nc(SCCC(=O)NCc3ccccc3)nc2n1,2,1637,8,2006,-2,1697,x,x,x
Cc1cc(Cl)ccc1OCC(=O)NCCCN1CCOCC1,-7,1601,1,x,-20,x,x,x,x
O=C(CCCn1c(=S)[nH]c2cc3c(cc2c1=O)OCO3)N1CCN(c2ccccc2F)CC1,5,1568,-1,x,-1,x,x,x,x
N#Cc1c(SCC(=O)O)nc(-c2ccccc2)c2c1CCCC2,11,1727,17,x,30*,x,14,11,9
CCOC(=O)c1sc(-c2ccc(Br)cc2)cc1N,15,1901,5,x,6,x,x,x,x
CCOc1cc(/C=N/NC(=O)c2cccnc2)cc(Br)c1OCC(N)=O,7,1501,-2,1971,-1,1387,x,x,x
O=C(O)c1ccccc1N/C=C\[N+](=O)[O-],-8,1553,-5,1877,1,1512,x,x,x
O=c1c2c(-c3cccs3)csc2[nH]c(=S)n1-c1ccccc1,43*,2587*,65*,x,82*,x,63*,48*,42*
O=C1CC(Sc2nnc(-c3ccccc3)o2)C(=O)N1c1ccccc1 (stereo unspecified),39*,1657,20*,x,31*,x,28*,21*,16
O=C(N/N=C/c1ccc([N+](=O)[O-])o1)c1cc(-c2ccc(-c3ccccc3)cc2)nc2ccccc12,-4,1407,7,1568,-3,1306,x,x,x
O=c1oc(-c2ccco2)nc2c1cnn2-c1ccccc1,14,1579,20*,x,3,x,7,16,23
Nc1ccc2oc(-c3ccc4nc[nH]c4c3)nc2c1,1,1494,-4,x,3,x,x,x,x
COc1cccc(C2C3=C(Nc4[nH]n(-c5ccccc5)c(=O)c42)c2ccccc2C3=O)c1 (stereo unspecified),15,1497,22*,1698,33*,1497,54*,54*,56*
O=c1oc(-c2ccccc2F)nc2c1cnn2-c1ccccc1,18,1482,23*,x,24,x,14,25*,27*
COC(=O)CNc1n[nH]c(=S)[nH]c1=O,121*,4234*,100*,x,156*,x,119*,86*,82*
COc1ccc2nc(SCC(=O)N3CCCCC3)c(C#N)cc2c1,-3,1479,4,1902,4,1673,x,x,x
C/C(=N/NS(=O)(=O)c1ccc(Cl)cc1)c1cccc(NC(=O)c2ccc(Cl)cc2Cl)c1,24*,1666,18,x,-1,x,7,8,5
Cc1ccc2cc(CCNC(=O)Cc3cccs3)c(=O)[nH]c2c1,3,1590,-2,1783,3,1813,x,x,x
COC(=O)c1c(C)[nH]c(C(=O)C(C)Sc2nnc(-c3cc(OC)c(OC)c(OC)c3)o2)c1C (stereo unspecified),4,1724,27*,x,13,x,24*,25*,17
CC1(C)Cc2ccccc2-c2nnc(SCC(=O)N3CCc4ccccc43)n21,17,1651,24*,x,25,x,13,13,11
